Consider 8 molecules from PubChem BioAssay (NCI).

Some test systems named below: HCT-15 colon; HT29 colon; SNB-75 CNS; SNB-19 CNS; U251 CNS; PC-3 prostate; SK-MEL-5 melanoma; UACC-62 melanoma; LOX IMVI melanoma; SK-MEL-28 melanoma; SK-MEL-2 melanoma; EKVX NSCLC; SN12C renal; UO-31 renal; TK-10 renal; ACHN renal; A498 renal; CCRF-CEM leukemia; MOLT-4 leukemia; SR leukemia.
What all share (assay): NCI-60 one-dose screen, 48 h (100 = growth as untreated, 0 = no growth, -100 = all killed)
What all share (conditions): 10 µM unless noted

This is part of a sample that, as a whole, favours compounds with a hit. Of some 83,000 tested, about 20% had one in any assay.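 Each cell line was grown in a 96-well plate and treated with one concentration of compound for 48 hours. Values below 10 were considered active.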 Values without a mark were called inactive. The source made the active and inactive calls.

Take `C=C(C)[C@@H]1CC[C@]2(C(N)=O)CC[C@]3(C)[C@H](CC[C@@H]4[C@@]5(C)CCCNC(C)(C)[C@@H]5CC[C@]43C)[C@@H]12`: the growth with HCT-15 colon was 50.2%; with HT29 colon it was 16.4%; with SNB-75 CNS, 76%; in the assay on SNB-19 CNS, 87.3%; in the assay with U251 CNS, 58.7%; in the assay with PC-3 prostate, 50.3%. For the same molecule, the growth in the assay on SK-MEL-5 melanoma was 67.2%; with UACC-62 melanoma, 87.4%; in the assay on LOX IMVI melanoma, 76.9%; in the assay with SK-MEL-28 melanoma it was 85.1%; in the assay on SK-MEL-2 melanoma, 105%; in the assay on EKVX NSCLC, 87.5%. The growth in the assay with SN12C renal was 77.7%; in the assay with UO-31 renal it was 84.4%; with TK-10 renal, 107%; in the assay with ACHN renal, 88.9%; with A498 renal, 99%; with CCRF-CEM leukemia, 52.5%. Also, the figures for the growth in the assay with MOLT-4 leukemia and in the assay with SR leukemia were 48.9% and 3% (active), respectively.
In the case of `COc1ccccc1-c1ccc2nc(NC(=O)Nc3cc(C(F)(F)F)cc(C(F)(F)F)c3)sc2c1`, the growth was 9.74% (active) in the assay on HCT-15 colon; 4.76% (active) in the assay on HT29 colon; 8.11% (active) with SNB-75 CNS; 25.1% with SNB-19 CNS; 12.5% in the assay on U251 CNS; 13.5% with PC-3 prostate. Moreover, the growth in the assay with SK-MEL-5 melanoma was -86.1% (active); with UACC-62 melanoma, 10.8%; in the assay on LOX IMVI melanoma, 5.02% (active); in the assay with SK-MEL-28 melanoma, 31.1%; in the assay on SK-MEL-2 melanoma, -14.1% (active); in the assay on EKVX NSCLC, 10.7%. Besides, the growth in the assay with SN12C renal is 13%; in the assay with UO-31 renal it was 13.1%; in the assay with TK-10 renal, 9.11% (active); in the assay on ACHN renal, 8.64% (active); in the assay on A498 renal, -26.7% (active); in the assay on CCRF-CEM leukemia, 0.889% (active). Also, the growth is -15.7% (active) in the assay with MOLT-4 leukemia and -23.8% (active) in the assay on SR leukemia.
With `O=C(O)c1ccc(-n2cc(/C=N/Nc3ccc(Cl)cc3Cl)c(-c3ccccc3)n2)cc1`, the growth was 72% in the assay with HCT-15 colon; 94.9% in the assay with HT29 colon; 88.4% with SNB-75 CNS; 101% with SNB-19 CNS; 90.5% in the assay with U251 CNS; 80.7% in the assay on PC-3 prostate. The growth with SK-MEL-5 melanoma was 87.1%; in the assay with UACC-62 melanoma, 96.2%; in the assay on LOX IMVI melanoma it was 91.9%; in the assay on SK-MEL-28 melanoma, 103%; with SK-MEL-2 melanoma, 91.6%; with EKVX NSCLC, 77%. The growth is 102% with SN12C renal; 67.5% in the assay with UO-31 renal; 109% in the assay on TK-10 renal; 83% in the assay on ACHN renal; 108% in the assay with A498 renal; 93.8% in the assay on CCRF-CEM leukemia. In addition, the growth is 88.9% in the assay on MOLT-4 leukemia and 86.2% in the assay with SR leukemia.
For `CC(=O)Oc1ccc(O)cc1`, the growth in the assay on HCT-15 colon was 104%; in the assay with HT29 colon, 87.3%; in the assay with SNB-75 CNS it was 91.1%; with SNB-19 CNS, 96.2%; in the assay with U251 CNS, 101%; in the assay with PC-3 prostate it was 87.1%. Moreover, the growth was 96.7% in the assay with SK-MEL-5 melanoma; 86.6% in the assay on UACC-62 melanoma; 94.4% in the assay on LOX IMVI melanoma; 104% in the assay on SK-MEL-28 melanoma; 87.2% with SK-MEL-2 melanoma; 103% in the assay with EKVX NSCLC. Further, the growth was 99.9% in the assay on SN12C renal; 91.2% with UO-31 renal; 112% with TK-10 renal; 97.8% in the assay with ACHN renal; 100% in the assay with A498 renal; 64.3% in the assay with CCRF-CEM leukemia. In addition, the values for the growth in the assay on MOLT-4 leukemia and in the assay with SR leukemia were 4.64% (active) and 87.7%, respectively.
In the case of `COc1cc(NC(=O)Nc2cnc(Nc3ccc(N4CCOCC4)cc3)nc2Oc2ccc(C(F)(F)F)cc2)cc(OC)c1`, the growth with HCT-15 colon is 103%; with HT29 colon it was 95.5%; with SNB-75 CNS, 84.4%; in the assay with SNB-19 CNS, 99.5%; in the assay on U251 CNS, 97.3%; with PC-3 prostate, 93.3%. The growth in the assay with SK-MEL-5 melanoma was 101%; with UACC-62 melanoma it was 105%; with LOX IMVI melanoma, 95.6%; with SK-MEL-28 melanoma, 116%; with SK-MEL-2 melanoma, 108%; in the assay on EKVX NSCLC, 106%. The growth is 102% with SN12C renal; 84.7% with UO-31 renal; 116% in the assay on TK-10 renal; 105% with ACHN renal; 110% with A498 renal; 89.4% in the assay with CCRF-CEM leukemia. Further, the growth in the assay with MOLT-4 leukemia was 90.5%; with SR leukemia, 79.9%.
Regarding `Oc1ccccc1-c1nc2c3ccccc3c3ccccc3c2o1`, the growth is 92.1% in the assay with HCT-15 colon; 106% in the assay with HT29 colon; 89.7% in the assay on SNB-75 CNS; 95.7% in the assay on SNB-19 CNS; 82% in the assay on U251 CNS; 77.8% in the assay with PC-3 prostate. Further, the growth is 98.6% in the assay with SK-MEL-5 melanoma; 88.4% in the assay with UACC-62 melanoma; 90.6% in the assay on LOX IMVI melanoma; 117% with SK-MEL-28 melanoma; 110% in the assay with SK-MEL-2 melanoma; 78.8% in the assay with EKVX NSCLC. The growth in the assay on SN12C renal is 83%; in the assay on UO-31 renal it was 61%; in the assay with TK-10 renal it was 162%; in the assay with ACHN renal it was 91.1%; with A498 renal, 114%; in the assay on CCRF-CEM leukemia it was 82.1%. The growth is 95.3% in the assay with MOLT-4 leukemia and 73.7% in the assay with SR leukemia.
For the molecule `Nc1c(C(=O)Nc2ccccn2)sc2nc3c(cc12)CCCCC3`, the growth in the assay with HCT-15 colon is 24%; in the assay with HT29 colon, 7.16% (active); in the assay with SNB-75 CNS, 12.3%; with SNB-19 CNS, 33.4%; in the assay on U251 CNS, 23.2%; with PC-3 prostate, 31.4%. The growth is 22.2% with SK-MEL-5 melanoma; 40.8% with UACC-62 melanoma; 48.6% with LOX IMVI melanoma; 73.7% with SK-MEL-28 melanoma; 44.2% with SK-MEL-2 melanoma; 37.8% in the assay on EKVX NSCLC. Moreover, the growth with SN12C renal is 39.4%; with UO-31 renal, 49%; in the assay on TK-10 renal it was 71.9%; in the assay on ACHN renal, 52.6%; in the assay with A498 renal, 25.9%; in the assay on CCRF-CEM leukemia, 6.92% (active). For the same molecule, the growth was 15.5% in the assay on MOLT-4 leukemia and 8.04% (active) in the assay on SR leukemia.
Consider `Cc1cc(C)n(-c2nc(-c3cccs3)c(C#N)c(=O)[nH]2)n1`, for which the growth with HCT-15 colon is 71.1%; with HT29 colon, 100%; with SNB-75 CNS it was 89.2%; in the assay on SNB-19 CNS it was 96.3%; with U251 CNS, 90.8%; in the assay on PC-3 prostate, 94.2%. Further, the growth is 102% in the assay on SK-MEL-5 melanoma; 94.8% with UACC-62 melanoma; 84.7% in the assay on LOX IMVI melanoma; 99.8% in the assay on SK-MEL-28 melanoma; 97.2% in the assay on SK-MEL-2 melanoma; 95.5% in the assay on EKVX NSCLC. Further, the growth is 95.8% with SN12C renal; 89.1% in the assay with UO-31 renal; 103% in the assay on TK-10 renal; 108% in the assay on ACHN renal; 93.8% in the assay with A498 renal; 103% in the assay on CCRF-CEM leukemia. The results for the growth in the assay with MOLT-4 leukemia and in the assay on SR leukemia were 87% and 100%, respectively.
